# Assay outcomes from PubChem BioAssay.
# C8 TRAIL sens = viability loss with TRAIL in NB7+C8 cells, primary screen, TRAIL sensitizer project, cell-based, ATPlite luminescence; inhibition (viability loss, TRAIL sensitization), % at 10 µM; 360,000 compounds, 1% hits;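 active = compounds causing at least 50% loss of cell viability in the single-dose screen, relative to plate controls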
# CF NFkB inh = inhibitors of PAF-induced NF-kB signaling, primary screen, cell-based, GFP fluorescence, uHTS; KKLEB NF-kB-GFP reporter, GFP fluorescence overnight; inhibition, % at 5 µM; 360,000 compounds, 0.86% hits; AID 588850, 2011;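 active = at least 50% inhibition at 5 µM, scaled per plate between neutral and stimulator controls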;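 note: PAF is a Pseudomonas aeruginosa culture filtrate used as stimulus; plate controls were PAF-stimulated DMSO wells for no effect and unstimulated DMSO wells for full effect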
# HIF-2a block = HIF-2a reporter inhibitors, primary screen, luminescence, 786-0 RCC cells; inhibition, % at 18.8 µM; 786-0 RCC cells HIF-2a reporter, luciferase luminescence, overnight; 360,000 compounds, 0.72% hits; AID 624352, 2012;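 active = inhibition of the luminescence signal of 40% or more relative to plate controls, in a single-dose primary screen at 18.75 µM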
# hiPSC survival = enhancers of single-cell hiPSC survival, primary screen, ATPlite luminescence | 100% = ROCK inhibitor wells, 0% = DMSO | survival enhancement, % at 20 µM | 360,000 compounds, 0.044% hits; in the data active = survival enhancement above about 18%;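 note: cells exposed to compounds for 16 hours before the ATP read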
# PPC-1+TRAIL kill = compounds killing PPC-1 cancer cells with TRAIL present, primary screen, TRAIL potentiator project, ATPLite luminescence, uHTS; 220,000 compounds, 0.41% hits; PPC-1 cells + TRAIL, ATPLite viability luminescence; cell killing (% activity), % at 4 µM or 5 µM;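 active = cell killing above 50% in the first pass at 4 µM, then a duplicate retest at 5 µM averaging 50% or more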;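 note: plate controls were cells with TRAIL plus DMSO for no effect and medium-only wells lacking cells for full effect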
# KKLEB tox = cytotoxicity in KKLEB CF airway cells, primary screen, cytotoxicity control for CF NF-kB inhibitor project, cell-based, uHTS, fluorescence assay plates. activity change (cytotoxicity), % at 5 µM. 360,000 compounds, 0.36% hits. KKLEB CF airway cells viability, ATPlite luminescence, overnight; active compounds read low; cells stimulated with P. aeruginosa culture filtrate;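 active = corrected activity change at or below -50% at 5 µM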
# CF NFkB conf = inhibitors of PAF-induced NF-kB signaling, retest, confirmation, cell-based, GFP fluorescence, single concentration | inhibition, % at 5 µM | KKLEB CF airway cells, overnight | shares compounds with CF NFkB inh | AID 602472, 2012 | 1,300 compounds, 64% hits; in the data active = inhibition above about 40%;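 note: stimulus PAF is a Pseudomonas aeruginosa filtrate and not platelet activating factor; plate controls were DMSO wells with stimulus for no effect and unstimulated DMSO wells for full effect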
# Mdm2 MdmX conf = retested Mdm2-MdmX interaction blockers, confirmation, cell-based, luminescence, single concentration, set 2; shares compounds with HIF-2a block; SaOS-2 split-luciferase Mdm2/MdmX complementation; inhibition, % at 8 µM; 740 compounds, 99% hits; AID 504601, 2011;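 active = mean inhibition of the luminescence signal across two replicates at or above 26 percent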
# Target sequence (O15151 whole entry, looked up): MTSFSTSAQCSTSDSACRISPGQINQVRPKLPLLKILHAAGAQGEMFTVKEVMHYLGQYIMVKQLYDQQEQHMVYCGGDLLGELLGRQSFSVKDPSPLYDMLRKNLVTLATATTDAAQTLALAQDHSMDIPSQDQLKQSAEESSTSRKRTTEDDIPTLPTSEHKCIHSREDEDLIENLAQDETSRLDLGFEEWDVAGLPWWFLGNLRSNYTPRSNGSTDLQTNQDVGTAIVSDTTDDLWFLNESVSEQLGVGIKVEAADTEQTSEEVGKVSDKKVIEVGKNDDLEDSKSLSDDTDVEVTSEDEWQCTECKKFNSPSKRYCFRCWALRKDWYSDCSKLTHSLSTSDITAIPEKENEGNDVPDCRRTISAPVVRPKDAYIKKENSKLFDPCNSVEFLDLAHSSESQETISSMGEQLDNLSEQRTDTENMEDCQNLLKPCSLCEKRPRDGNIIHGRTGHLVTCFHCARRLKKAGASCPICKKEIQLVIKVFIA
# Target sequence (Q00987 whole entry, looked up): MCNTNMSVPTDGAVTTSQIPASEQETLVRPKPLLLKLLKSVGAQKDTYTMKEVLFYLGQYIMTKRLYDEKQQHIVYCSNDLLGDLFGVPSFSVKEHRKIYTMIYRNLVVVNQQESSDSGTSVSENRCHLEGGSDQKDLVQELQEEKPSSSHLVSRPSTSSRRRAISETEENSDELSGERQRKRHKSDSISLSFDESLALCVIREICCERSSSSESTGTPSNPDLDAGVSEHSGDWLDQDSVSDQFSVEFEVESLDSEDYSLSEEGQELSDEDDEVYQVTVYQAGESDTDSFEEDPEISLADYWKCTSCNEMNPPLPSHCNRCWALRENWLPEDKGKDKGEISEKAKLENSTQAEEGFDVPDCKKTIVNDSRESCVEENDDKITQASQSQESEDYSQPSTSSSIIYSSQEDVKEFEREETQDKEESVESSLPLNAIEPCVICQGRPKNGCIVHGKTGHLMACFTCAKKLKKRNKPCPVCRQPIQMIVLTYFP
# HIF-2a inh conf = HIF-2a reporter inhibitor retest, confirmation, luminescence, 786-0 RCC cells | HIF-2a luciferase reporter luminescence, overnight | 1,800 compounds, 56% hits | shares compounds with HIF-2a block | inhibition, % at 18.8 µM;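 active = mean inhibition across four replicates of at least 40 percent at the single tested concentration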
# HIF-1a counter = HIF-1a luciferase reporter signal reduction – MiaPaCa-2 cells, single concentration, counter-screen for HIF-2a inhibitor project, confirmation; shares compounds with HIF-2a block; MiaPaCa-2 HIF-1a luciferase reporter, desferoxamine, overnight; inhibition, % at 18.8 µM; AID 651589, 2012; 1,800 compounds, 72% hits;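 active = mean inhibition of the reporter signal across four replicates at the single tested dose of 50% or more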
# * hit, by the source's call; . = no result given. In the library only some 2.2% were active in any assay of this set; here they are far more common.
SMILES,C8 TRAIL sens,CF NFkB inh,HIF-2a block,hiPSC survival,PPC-1+TRAIL kill,KKLEB tox,CF NFkB conf,Mdm2 MdmX conf,HIF-2a inh conf,HIF-1a counter
Cc1ccccc1NC(=O)Cc1nc(COC(=O)c2ccc(S(C)(=O)=O)c([N+](=O)[O-])c2)cs1,54*,77*,33,18,.,-16,25,100*,.,.
Brc1ccc2ncnc(NCc3ccccc3)c2c1,14,75*,25,4,30,-38,81*,90*,.,.
COc1ccc(S(=O)(=O)N2CCCCC2)cc1NC(=O)c1ccc([N+](=O)[O-])o1,34,75*,53*,-1,23,-1,-9,.,9,76*
CCN(CC)C(=O)c1nn(Cc2ccccc2)c(=O)c2ccccc12,-4,0,10,0,.,-11,.,.,.,.
Cc1cccc(NC(=O)CCCCC(=O)Nc2cccc(C)c2)c1,-5,-10,16,0,.,2,.,.,.,.
Cc1nc(NCc2ccco2)c2c(C)c(C)sc2n1,28,4,-27,-2,8,-16,.,101*,.,.
Cc1ccc(/C=N/NC(=O)c2n[nH]c3c2CCCC3)cc1,17,49,-217,-1,4,-11,.,.,.,.
CC(=O)c1ccc(S(=O)(=O)N2CCN(C(=O)CSc3ccc(F)cc3)CC2)cc1,7,9,9,0,.,1,.,.,.,.
Cc1nc(C)c(C(=O)Nc2ncc([N+](=O)[O-])s2)o1,8,-4,56*,0,26,-2,.,.,59*,35
Cn1ccc2c(N3c4ccccc4CCc4ccccc43)cc3c(c21)C1CCC3C1 (configuration not stated),7,8,-29,3,.,-4,.,.,.,.
COc1ccc(C2CNC(=O)C2)cc1OC1CCCC1 (configuration not stated),3,52*,4,-2,12,-14,55*,.,.,.
O=C(O)C1CCCCC1C(=O)NCCCc1ccccc1 (configuration not stated),-19,-19,8,-1,2,7,.,.,.,.
COc1ccc2[nH]c(C(=O)O)c(CCN3C(=O)c4ccc(C(=O)O)cc4C3=O)c2c1,7,-23,-42,1,.,1,.,.,.,.
CC(=O)OCCCNc1cc(Sc2ccc(Cl)cc2)c2nonc2c1[N+](=O)[O-],37,70*,79*,-1,0,-8,53*,.,-9,97*
CCOC(=O)C(C)(C)N(Cc1ccc(Cl)cc1)S(=O)(=O)c1ccc(Cl)c([N+](=O)[O-])c1,.,.,.,.,14,.,.,.,.,.
CCN(CC)C(=O)C1CCN(Cc2ccc(OCc3ccccc3)c(OC)c2)CC1,3,-6,-53,0,.,1,.,.,.,.
NC(N)=NN=C(c1ccc(F)cc1)c1ccc(C(F)(F)F)cc1,21,72*,41*,-2,.,-21,81*,.,34,86*
O=C(NCc1ccc2c(c1)OCO2)c1nc(S(=O)(=O)Cc2ccccc2F)ncc1Cl,31,86*,88*,0,.,-2,42*,102*,68*,70*
CC(=O)N1CCN(c2ccc(NC(=O)c3ccc([N+](=O)[O-])o3)cc2Cl)CC1,30,62*,88*,1,.,-27,8,.,52*,83*
COc1cc(/C=C2\SC(=O)N(CCNC(=O)c3sc4cc(F)ccc4c3Cl)C2=O)cc(OC)c1OC,1,55*,17,0,24,-42,67*,.,.,.
O=C(NCc1ccccc1)c1nc(S(=O)(=O)Cc2ccccc2)ncc1Cl,32,87*,85*,0,.,-30,66*,.,90*,70*
CCOc1ccc(OCc2cccc(C(=O)N/N=C/c3cccnc3)c2)cc1,45,-7,71*,-3,41,1,.,.,90*,-53
C[C@H](NS(=O)(=O)c1ccc(F)cc1)C(=O)OCC(=O)c1c(N)n(C)c(=O)n(C)c1=O,1,25,6,-1,.,-26,.,.,.,.
Cc1nc2ccccn2c1C(=O)/C=C/c1cccc([N+](=O)[O-])c1,-48,71*,75*,-4,22,1,2,.,2,33
N#CC1(NC(=O)Cn2ncc(Cl)c(Cl)c2=O)CCCCC1,93*,81*,87*,0,.,3,14,.,59*,107*
SMILES,C8 TRAIL sens,CF NFkB inh,HIF-2a block,hiPSC survival,PPC-1+TRAIL kill,KKLEB tox,CF NFkB conf,Mdm2 MdmX conf,HIF-2a inh conf,HIF-1a counter
COC(CN(C(=O)CCl)C(C(=O)NC1CCCCC1)c1ccccc1C)OC (configuration not stated),10,54*,47*,-3,8,-41,-6,.,10,84*
Cc1ccc(C(=O)NC2CCC(C)CC2)o1 (configuration not stated),-6,-16,-146,0,.,-10,.,.,.,.
Cc1cccc(N(CC(=O)NC2CCCCC2)C(=O)CCC(=O)Nc2nccs2)c1,-8,7,11,0,.,1,.,.,.,.
O=c1cc(-c2ccccc2)[nH]n1-c1ccccc1,2,58*,-23,6,.,-4,32,.,.,.
COc1ccc2[nH]c(C)cc(=O)c2c1,-33,4,4,4,23,-3,.,.,.,.
CC(=O)Nc1cccc(C(=O)/C=C/c2ccc(Br)cc2)c1,20,78*,92*,-4,0,-16,-69,103*,16,105*
COCCN(CC1CCCN(C2Cc3ccccc3C2)C1)C(=O)CSC (configuration not stated),-8,-3,14,0,.,-6,.,.,.,.
COc1ccc(-c2cc(=O)oc3c(C)c(O)ccc23)cc1,17,83*,17,-1,.,15,92*,92*,.,.
CN(C(=O)COC(=O)C1=COCCO1)c1c(N)n(Cc2ccccc2)c(=O)[nH]c1=O,-17,-9,15,0,.,10,.,.,.,.
